Assay outcomes deposited in PubChem BioAssay by National Center for Advancing Translational Sciences (NCATS).
KCNH2 3.1 inh: KCNH2 3.1 (human) potassium channel inhibition; AID 720553; U2OS KCNH2 3.1, thallium flux FluxOr; active compounds read low; activity change, % (tested at about 1.8 µM); 0.95% of 340,000 active;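 active = maximum activity change below -70%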;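 also: thallium influx rate constant from kinetic fluorescence after stimulation buffer; % is scaled to controls: 0 for no effect and ±100 for the full control effect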
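Normalized rate constant (relative to positive and negative DMSO controls) derived from a 2 min kinetic fluorescence read after stimulation; U2OS cells expressing the 3.1 isoform via virus at 1.77 x 10^8 /mL.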
p53 reactivation: restores transcriptional activity of mutant p53 | H1299 p53-A138V BP100-luciferase reporter, luminescence, 24 h | Potency, µM (titrated, usually from 92.2 µM), inactives show at the top dose activity change, positive = activation, most hits filed as activators | 0.063% of 320,000 active | AID 504706; active = well fitted activation curve with a large enough effect; also: potency is read from the fitted curve at half-maximal effect; % of control where 0% means no effect; nearly all actives have a fitted effect of over 45% in size
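p53-null H1299 cells stably carrying temperature-sensitive p53-A138V and a BP100-luciferase reporter were pinned with compounds (4-point, 1:5 series) and held 24 hrs at 37 deg C. Luminescence was read 10 min after detection reagent.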
TRPV1 ag: agonists of human vanilloid receptor 1 (TRPV1). Q8NER1. TRPV1-expressing cells, Fluo-8 calcium influx, agonist mode. activation, % at 8.33 µM. 0.19% of 320,000 active; in the data active = activation above about 80%; also: 0% is about no effect
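TRPV1-expressing cells were cultured overnight at 35.5C and loaded with Fluo-8 calcium dye for 40 to 90 min at room temperature. After a 10 s baseline, compound was added and calcium influx was read kinetically for 3 min (ex 480/em 520 nm).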
ClpP mod: qHTS Assay for Activators of ClpP | ATP-dependent Clp protease proteolytic subunit (Bacillus subtilis (strain 168)), P80244 | purified B. subtilis ClpP, FRET peptide cleavage, 20 min | Potency, µM (highest dose often 57.5 µM), without a hit: at the top dose activity change, negative = active | 1.9% of 340,000 active | AID 651965, 2013; active = well fitted falling curve with a large enough effect; also: potency is read from the fitted curve at half-maximal effect; the source files actives as falling curves though it sought activators and does not explain the sign; nearly all actives have a fitted effect of over 65% in size
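FRET quenching reversal measured ClpP activation: 10 microg/mL B. subtilis ClpP at pH 8 with the FRET-FV decapeptide, read at 430 nm after 320 nm excitation. The 20-min minus 0-min signal was scaled between DMSO/no-enzyme wells and ADEP (5.8 microM final).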
TRPV1 potentiator: potentiators of human vanilloid receptor 1 (TRPV1) | TRPV1-expressing cells, Fluo-8 calcium influx, capsaicin EC20 potentiation | 0.02% of 320,000 active | potentiation, % at 8.33 µM; in the data active = potentiation above about 80%; also: 0% is about no effect
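Fluo-8 calcium influx in TRPV1-expressing cells, kinetic read (ex 480/em 520 nm). Compound added and read 3 min for agonist activity, followed by capsaicin at EC20 final and 2 min further read for enhancement.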
hERG WT inh: KCNH2 (human, wildtype) channel inhibition; activity change, % at 1.84 µM; U2OS, BacMam KCNH2, thallium flux FluxOr; active compounds read low; 0.37% of 340,000 active; Q12809; AID 720551;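 active = maximum activity change below -70%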; also: % is scaled to controls: 0 for no effect and ±100 for the full control effect
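U2OS cells were transduced with wild-type KCNH2 virus (2.03 x 10^8 / mL) for 4 h at room temperature, then cultured overnight at 37 C. Thallium flux was read with FluxOr dye. Rate constants were normalized to DMSO controls.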
* marks the source's active call; other numbers are inactive results; i = inactive; ? = inconclusive; · = no result shown. In the library only some 2.6% were active in any assay of this set; here they are far more common.

SMILES	KCNH2 3.1 inh	p53 reactivation	TRPV1 ag	ClpP mod	TRPV1 potentiator	hERG WT inh
O=C(COC(=O)c1ccccc1C(=O)c1ccc(Cl)cc1)NCCc1ccccc1	-72*	-15%	26	2%	-15	-10
COc1cc(-c2nnc(SCC(=O)N3CCOCC3)o2)cc(OC)c1OC	7	-1%	1	-1%	1	5
CCOC(=O)N1CCN(c2nc3ccccc3nc2C(C#N)S(=O)(=O)c2ccc(C)cc2)CC1 (configuration not stated)	13	14%	-4	32µM*	-7	4
CCC(C(=O)OCC(=O)Nc1cc(Cl)ccc1Cl)c1ccccc1 (configuration not stated)	-12	2%	8	25µM*	-1	0
COc1ccccc1N1CCN(CCNC(=O)Nc2cccc(C)c2C)CC1	-35	-15%	12	32µM*	25	-124*
CCOC(=O)c1nn(-c2ccc(OCC)cc2)c2nc(CC(C)C)c(C#N)c(=O)n12	11	-1%	2	22µM*	-11	30
CCOC(=O)N1CCN(S(=O)(=O)c2ccc(NC(C)=O)cc2)CC1	7	-7%	2	1%	-12	18
CCn1cc(S(=O)(=O)CC(=O)Nc2cc(C)ccc2C)c2ccccc21	-118*	-10%	·	1%	·	3
CC1C/C(=C/c2ccncc2)C(=O)/C(=C/c2ccncc2)C1 (configuration not stated)	-9	-9%	1	1%	10	-12
COC(=O)c1ccc(C(=O)Nc2ccc3c(c2)C(=O)NC3=O)cc1	-96*	·	21	·	-17	12
O=C(COC(=O)Cn1cc(C(F)(F)F)ccc1=O)Nc1ccc(Br)cc1F	-7	-5%	16	25µM*	20	3
COCCn1c(=S)[nH]c2cc(C(=O)NCC3CCCO3)ccc2c1=O (configuration not stated)	0	0%	-1	2%	?	-42
Cc1ccccc1NS(=O)(=O)c1ccc(C(=O)NCc2ccccc2CN2CCCC2)cc1	-9	·	·	1%	·	43
CCN1C2=NCCCN2c2cc(C)c(C)cc21	-7	-9%	0	28µM*	3	-1
Cc1ccc(NC(=O)N(Cc2cccs2)Cc2cc3cc4c(cc3[nH]c2=O)OCO4)cc1	·	-8%	-3	·	-3	·
COc1ccccc1NC(=O)C1=C(C)Nc2nc(SCc3cc(C)ccc3C)nn2C1c1ccccc1 (configuration not stated)	·	·	·	1%	·	·
CCN(CC)C(=O)Cn1c(=O)n(CC2CCC(C(=O)NC)CC2)c(=O)c2sccc21 (configuration not stated)	·	·	·	1%	·	·
N#Cc1ccc2c(c1)C[C@]1(CCCCN3C(=O)c4ccccc4C3=O)Oc3cc(-c4ccccc4)oc(=O)c3[C@H]2O1	·	·	i	·	?	·
CCCCCCNC(=O)Cc1c(O)c2ccccc2[nH]c1=O	7	4%	11	28µM*	10	-6
CCOC(=O)c1cc2c(ccn2C)n1CC(=O)N(Cc1ccccc1)c1ccc(F)cc1	9	10%	9	-10%	-3	4
Cc1cccc(C)c1Nc1nnc(SCC(=O)c2ccc(Br)s2)s1	-2	9%	5	-2%	6	2
Cc1ccsc1C(=O)OCC(=O)NCc1ccco1	6	6%	3	3.2µM*	3	9
CCc1nnc(SCC(=O)Nc2ccc(Cl)cc2F)c2cc3occc3n12	·	·	·	-3%	·	·
CCOc1ccc(-c2nnc(-c3ccccc3)o2)cc1	0	?	?	28µM*	-4	3
Cc1ccc(NC(CC(=O)c2ccccc2)c2ccc(F)cc2)cc1 (configuration not stated)	-45	?	?	0%	-10	12
CN1C(=O)[C@@](O)(c2cn(C)c3ccccc23)c2cc(Br)ccc21	·	·	·	1%	·	·
O=C(O)Cn1nncc1-c1ccc(C(F)(F)F)cc1	·	·	·	2%	·	·
CCC(=O)c1ccc(OC)c(OC)c1OCc1ccccc1	-1	·	·	-8%	·	6
CN(CC(=O)Nc1ccc(SC(F)F)cc1)C1CCCCC1	-94*	-3%	?	·	-12	-37
